Screening results deposited in PubChem by National Center for Advancing Translational Sciences (NCATS).
This is a sample that favours compounds with a hit; in the whole collection about 2.2% have one here.
aSyn rescue – rescues yeast growth from alpha-synuclein toxicity. Yeast expressing alpha-synuclein, growth rescue, BacTiter-Glo, 24 h. 370,000 tested, 0.14% active. AID 652106. Potency, µM (highest dose often 46.1 µM), inactives show top-dose growth rescue (activation), hits mostly activators; also: % of control where 0% means no effect; nearly all actives have a fitted effect of over 65% in size
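Screening used galactose-induced yeast with toxic alpha-synuclein levels, exposed to compound for 24 hr at 30 deg C. Cell growth, read with BacTiter-Glo luminescence, gave the measured signal.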
Abeta yeast res – A-beta toxicity reversal in yeast | Potency, µM (top dose mostly 46.1 µM), usual class: activators | AID 1347071 | 410,000 tested, 0.063% active | yeast expressing A-beta42, growth rescue, OD600, 48 h; response scale: 0% DMSO, 100% iron-clioquinol control; also: nearly all actives have a fitted effect of over 55% in size
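Yeast A-beta toxicity model in growth medium with pinned compounds, 48 h at 30 C; growth read as absorbance at 600 nm. Normalized to FeCl3/clioquinol equimolar mix (positive) and DMSO (negative).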
Mito fusion act – inhibitors of mitochondrial division or activators of mitochondrial fusion; S. cerevisiae fusion-defective mutant growth rescue, CellTiterGlo 48 h; Potency, µM (doses to about 46.1 µM), inactives show at the top dose growth rescue (activation), hits mostly activators; AID 485298; 320,000 tested, 0.23% active; also: % of control where 0% means no effect; nearly all actives have a fitted effect of over 45% in size
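Compounds are tested for their ability to restore growth of mitochondrial fusion-defective yeast strains at non-permissive 37C in YPEG medium over 48 hours. Viability is quantified by luciferase luminescence.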
FUS yeast rescue – FUS proteinopathy suppression in yeast; S. cerevisiae FUS-expressing, growth rescue, OD600, 24 h; Potency, µM (titrated, usually from 76.6 µM), actives largely listed as activators; 390,000 tested, 0.24% active;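 also: plate controls were DMSO vehicle for no effect and reference control for full effect; nearly all actives have a fitted effect of over 55% in size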
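Steps: raffinose overnight preculture; dilution to OD 0.005 in 2% galactose minimal medium; compound addition (concentration series); 24hr at 30C, 99% humidity; absorbance read at 600 nm.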
TDP-43 yeast inh – TDP-43 toxicity inhibition in yeast. TDP-43 expressing yeast growth rescue, BacTiter-Glo, 24 h. Potency, µM (highest dose often 46.1 µM), for the others: at the top dose growth rescue (activation), hits mostly activators. 410,000 tested, 1.8% active. AID 652104; also: % of control where 0% means no effect; nearly all actives have a fitted effect of over 50% in size
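Luminescence from BacTiter-Glo reports growth of TDP-43-expressing yeast after 24 hr at 30 deg C with compound. Cells were raffinose-pregrown to mid-log, then seeded in galactose medium at OD600=0.02.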
Starred values were filed as active, the others as inactive; i = inactive; ? = inconclusive; nt = no result shown; [ ] = dose if it differs, or a comment. Calls follow the shape of the dose curve; as a rule, active = well fitted curve in the direction sought with a large enough effect; inconclusive = small, poorly fitted or top-dose-only effect, or another doubt; inactive = no such curve, though single readings can be large; an effect the other way counts as inactive or inconclusive. Potency is read from the fitted curve at half-maximal effect.

SMILES	aSyn rescue	Abeta yeast res	Mito fusion act	FUS yeast rescue	TDP-43 yeast inh
COC(=O)c1cccc(NC(=S)Nc2cccc(Cl)c2Cl)c1	4.3%	i	-0.8%	i	17.8µM*
Cc1cc(C)c2nc(NNC(=O)c3ccc(S(=O)(=O)N4CC(C)CC(C)C4)cc3)sc2c1 (stereo not drawn)	0.5%	i	-4.8%	i	5.01µM*
CN1/C(=C/C(=O)CSc2ccccc2C(=O)O)C(C)(C)c2ccccc21	8.9%	?	2.9%	i	20µM*
Cc1ccc(-c2ccc(CN3C(C)C(=O)N(Cc4cn(Cc5ccco5)nn4)CCS3(=O)=O)cc2)cc1 (stereo not drawn)	?	i	nt	?	?
O=C(c1cc(-c2ccco2)on1)N1CCCc2ccccc21	-2.4%	i	11.0%	35.5µM*	5.9%
CCOc1ccc(Cl)cc1-c1cc(C(=O)NCc2ccccc2OC)[nH]n1	?	i	nt	?	17.8µM*
Fc1ccc(C2=CC(c3ccc(F)cc3)n3c(nc4ccccc43)N2)cc1 (stereo not drawn)	nt	i	nt	i	22.4µM*
O=C(NCC(F)(F)F)c1cc2c(c(-c3cccc(-c4ccccc4F)c3)n1)[C@H](CCO)N(C(=O)CC1CC1)C2	11.4%	i	nt	?	21.3%
CN(C)S(=O)(=O)c1ccc(NC(=O)CSc2nc3ccccc3n2-c2ccccc2)cc1	-0.6%	i	12.7%	6.31µM*	-32.7%
Cn1c(SCCOc2ccccc2)nnc1-c1ccc(NC(=O)CCc2ccccc2)cc1	-5.7%	nt	nt	nt	nt
COc1cc(CNc2ncnc3c2ncn3[C@H]2CN(Cc3cccc(C(F)(F)F)c3)C[C@@H](COC(C)=O)O2)cc(OC)c1OC	0.8%	i	nt	20µM*	17.5%
Clc1cc(Sc2ccc(Br)cc2)nnc1-c1ccccc1	-13.4%	i	7.6%	i	5.01µM*
CCOc1ccc(NC2=C(OC)C(=O)c3ccccc3C2=O)cc1	-12.0%	i	7.9%	i	17.8µM*
COc1ccc(C(=O)Nc2cccc(-c3nnc(-c4ccco4)o3)c2)cc1	-17.6%	i	17.6%	i	15.8µM*
COc1cccc(Oc2cncnc2-c2ccc(OC)cc2O)c1	?	i	?	i	20µM*
C[C@@H]1COc2cccc(N3CCSCC3)c2S(=O)(=O)N1C	nt	nt	nt	i	nt
C=CCN1[C@H](CO)[C@H](c2ccc(C#CC3(O)CCCC3)cc2)[C@@H]1C#N	nt	nt	nt	i	nt
CCOC(=O)c1c(-c2ccc(OC)cc2)csc1NC(=O)CCN1CCOCC1	13.7%	i	?	i	-20.5%
CCOC(=O)CCCCCC(=O)Nc1ccc2c(c1)C(=O)N([C@@H](C)CO)C[C@H](C)[C@H](CN(C)C(=O)Nc1ccc(F)cc1)OCCCC[C@H](C)O2	-0.2%	i	nt	22.4µM*	26.5%
COC(=O)C1CN(Cc2cn(Cc3ccc(C)cc3)nn2)CCS(=O)(=O)N1Cc1ccc(F)cc1 (stereo not drawn)	nt	nt	nt	i	nt
COc1ccc(CC(=O)c2ccc(O)cc2O)cc1	-4.4%	i	4.6%	i	12.6µM*
COc1ccc(N2CCN(C(=O)c3cn(C4CCCC4)c(=O)c4c3c3ccccc3n4C)CC2)cc1	13.7%	i	-10.1%	?	20µM*
Cc1c(C(=O)NCc2ccc3c(c2)OCO3)oc2ccccc12	4.5%	i	?	i	15.8µM*
COc1cccc(Nc2ccccc2C(=O)O)c1	1.2%	i	11.9%	i	11.1%
CCCCCCCn1c(NC(=O)CC)nc2ccccc21	?	22.4µM*	12.1%	i	?
SMILES	aSyn rescue	Abeta yeast res	Mito fusion act	FUS yeast rescue	TDP-43 yeast inh
COc1cc(/C=N/N2CCOCC2)ccc1OCc1ccccc1	-8.0%	i	5.7%	i	-13.3%[9.22 µM]
Cc1ccc2c(c1)c(C)c(C)n2CC(O)Cn1nnc2ccccc21 (stereo not drawn)	?	10µM*	-10.1%	?	?
COC(=O)C1=C(C)NC(C)=C([N+](=O)[O-])C1c1ccccc1C(F)(F)F (stereo not drawn)	3.6%	i	13µM*	i	13.2%
CC1(Cc2ccccc2OC(F)(F)F)C(=O)Nc2ccc(S(=O)(=O)NC3CCCCC3)cc21 (stereo not drawn)	-10.9%	i	nt	i	12.5%
Oc1ccc(COCc2ccc(F)cc2)c2cccnc12	nt	nt	11.3%	nt	nt
c1ccc(-c2cnc(CSc3ncnc4sccc34)o2)cc1	2.7%	i	1.3%	i	22.4µM*
Cc1cc2c(c(=O)o1)C1O[C@](CCCCN3C(=O)c4ccccc4C3=O)(Cc3cc(C#N)ccc31)O2	nt	nt	0.7%[9.22 µM]	nt	nt
CC(c1ccc2ccccc2c1)c1ccccc1C(=O)O (stereo not drawn)	-11.5%	i	nt	i	5.62µM*
COc1cc2c(cc1OC)C1O[C@](c3ccsc3)(C2)OC2=C1C(=O)OC1(CCCCC1)C2	nt	nt	-1.0%[9.22 µM]	nt	nt
CCn1c2ccccc2c2cc(C=NNC(=O)c3ccoc3C)ccc21	nt	nt	nt	i	nt
C[C@@H]1CCCCO[C@H](CN(C)Cc2ccc(Cl)c(Cl)c2)[C@H](C)CN([C@@H](C)CO)C(=O)c2cc(NC(=O)Nc3ccc(F)cc3)ccc2O1	-6.2%	i	nt	35.5µM*	0.0%
Cc1ccc2oc(C(=O)NCc3ccc4c(c3)OCO4)c(C)c2c1	-4.5%	i	-1.8%	i	22.4µM*
COC(=O)/C(=C1/Oc2ccc(C(C)(C)C)cc2S1)C(F)(F)F	5.9%	i	-2.0%	i	12.7%
COc1ccc(-n2c(SCC(=O)Nc3cc(C)c(NC(=O)c4ccccc4)cc3OC)nnc2-c2ccco2)cc1	nt	nt	nt	11.2µM*	nt
CC(C)(C)OC(=O)NCCCCCc1nnc(SCc2cccc(F)c2)o1	3.1%	i	4.2%	i	25.1µM*
COc1ccc(CC(=O)OCC(=O)NC(=O)NC23CC4CC(CC(C4)C2)C3)cc1	12.9%	?	2.0%	i	22.8%
O=C(Cc1ccc(Br)cc1)c1ccc(O)cc1O	-11.4%	i	7.1%	i	?
O=c1oc(-c2ccc(O)c(O)c2)cc2cccc(O)c12	13.6%	i	nt	i	29.7%
COC(=O)[C@]12C[C@H](CC(=O)N3CCOCC3)C(=O)N(CCC3=CCCCC3)C1=C[C@H](C(C)C)O[C@@H]2C1CC1	nt	nt	nt	i	nt
Cn1c2ccccc2c2nnc(SCCOc3ccccc3)nc21	1.3%	nt	nt	nt	nt
CN1CCC(N[C@@H](Cc2ccccc2)C(=O)NCCCc2ccccc2)(C(=O)NCCc2c[nH]c3ccccc23)CC1	nt	nt	nt	i	nt
COc1ccc(NC(=O)C2Cc3c(-c4ccc(Cl)cc4)ccnc3O2)cc1OC (stereo not drawn)	6.4%	i	nt	i	35.5µM*
COCCOc1ccc(C(F)(F)F)cc1NC(=O)c1ccccc1	-0.4%	i	13.4%	i	?
